Assay outcomes from PubChem.
A selection: hits, their analogues and other compounds. The true share with any hit is near 1.6%.
VLA-4 inh: inhibition in a human VLA-4 binding assay. inhibition, % (about 7 µM as worked out from the volumes in the protocol). VLA-4 expressing cells, ligand binding flow cytometry. P13612. 0.2% of 330,000 active. AID 2557; in the data active means inhibition above about 50%
PKA-R1A activ: activates the PKA-R1A holoenzyme complex | P00514+P68181 | PKA-R1A dissociation, Cy5-IP20 fluorescence polarization; scaled: DMSO 0%, 113 µM cGMP 100% | AID 504707 | 0.083% of 340,000 active | activation, % at 11.4 µM;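 active means percent activation above the mean of all tested compounds plus 3 SD, cut at about 19% in these data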;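 further: higher means more PKAc released from R1A so a rise in polarization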
CendR NRP1 mod: modulators of CendR peptide binding to human neuropilin-1. O14786. FAM-RPARPAR peptide binding to NRP-1, fluorescence polarization. inhibition, % at 25 µM. 0.85% of 360,000 active. AID 602438;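 active means inhibition or corrected inhibition above about 18%, plus a signal ratio from 0.5 to 1.5, limit read from the data, passing the limit was not always enough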
ATG4B inh: blocks human ATG4B protease cleavage of LC3 substrate; AID 504462; Q9Y4P1; 0.51% of 340,000 active; inhibition, % at 8.33 µM; ATG4B cleavage of LC3-PLA2, NBD-HPC fluorescence, 1 h; in the data active means inhibition above about 40%
PKA-R2B activ: activators of human PKA-R2B complex; PKA-R2B holoenzyme dissociation, Cy5-IP20 fluorescence polarization; R2B truncated from residue 108, S112A mutant; 0% DMSO only, 100% 113 µM cGMP; activation, % at 11.4 µM; 0.079% of 340,000 active; AID 504700;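 active means activation above a cutoff set at the mean over all compounds plus 3 SD, cut at about 18% in these data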;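 further: higher means more holoenzyme dissociation and a rise in polarization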
Target sequence (P31323 whole entry, looked up, other chains not shown, the tested form may be a part): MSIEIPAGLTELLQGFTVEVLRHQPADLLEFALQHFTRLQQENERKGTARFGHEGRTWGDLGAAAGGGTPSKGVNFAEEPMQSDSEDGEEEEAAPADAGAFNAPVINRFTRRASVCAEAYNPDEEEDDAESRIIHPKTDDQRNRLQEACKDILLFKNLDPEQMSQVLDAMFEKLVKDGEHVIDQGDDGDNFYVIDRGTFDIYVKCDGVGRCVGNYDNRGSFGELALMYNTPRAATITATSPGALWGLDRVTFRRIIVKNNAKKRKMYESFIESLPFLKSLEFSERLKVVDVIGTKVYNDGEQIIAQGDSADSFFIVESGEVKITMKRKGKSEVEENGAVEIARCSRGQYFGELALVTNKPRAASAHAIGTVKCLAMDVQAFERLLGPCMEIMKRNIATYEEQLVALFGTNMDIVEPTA
Starred values were filed as active, the others as inactive.

For Cc1ccccc1N1CCN(S(=O)(=O)CC23CCC(CC2=O)C3(C)C)CC1 (stereo not drawn) the results were VLA-4 inh -23.1, PKA-R1A activ -0.8, CendR NRP1 mod -6.1, ATG4B inh 32.4 and PKA-R2B activ -3.5.
Screening COc1ccc(CCC(N)=O)cc1OC returned VLA-4 inh 10.0, PKA-R1A activ -6.0, CendR NRP1 mod 3.5, ATG4B inh 0.1 and PKA-R2B activ 6.9.
Cc1csc(NC(C)c2nc3cc(C(F)(F)F)ccc3n2CCCO)n1 (stereo not drawn) was read as PKA-R1A activ 1.9, CendR NRP1 mod 35.4*, ATG4B inh -10.3 and PKA-R2B activ 7.8.
Screening CCOc1cc(C(=O)Nc2cc3c(cc2N2CCOCC2)n(C)c(=O)n3C)cc(OCC)c1OCC returned VLA-4 inh -8.2, PKA-R1A activ -3.0, CendR NRP1 mod -1.6, ATG4B inh -5.5 and PKA-R2B activ -0.8.
For COCCNC(=O)C(=O)Nc1cccc(Br)c1 the results were VLA-4 inh 1.4, PKA-R1A activ -3.7, CendR NRP1 mod 28.6*, ATG4B inh 2.5 and PKA-R2B activ -0.4.
O=C(CN1C2=NCCN2c2ccccc21)c1ccco1 was read as VLA-4 inh 11.6, PKA-R1A activ 0.1, CendR NRP1 mod 32.0*, ATG4B inh -1.7 and PKA-R2B activ 11.6.
COC(=O)c1cn(-c2ccccc2)c(C)c1C(=O)OC was read as VLA-4 inh 2.1, PKA-R1A activ 2.1, CendR NRP1 mod 22.3*, ATG4B inh -14.7 and PKA-R2B activ 4.2.
Screening COc1cc(C(=O)O)nc(OC)n1 returned VLA-4 inh 9.8, PKA-R1A activ -4.8, CendR NRP1 mod 2.1, ATG4B inh -2.6 and PKA-R2B activ 0.1.
For Cc1cccc(NC2=C/C(=N/S(=O)(=O)c3cccs3)c3ccccc3C2=O)c1 the results were VLA-4 inh -16.9, PKA-R1A activ -2.0, CendR NRP1 mod 6.8, ATG4B inh 28.0 and PKA-R2B activ 0.8.
COc1ccc(-n2nnnc2SC(C)C(=O)NC2CCCC2)cc1 (stereo not drawn) was read as VLA-4 inh 5.5, PKA-R1A activ 1.4, CendR NRP1 mod 20.3*, ATG4B inh 1.6 and PKA-R2B activ 2.0.
For CC(c1ccon1)N(C)C(=O)c1ccc2nc(Cc3cccc(Cl)c3)oc2c1 (stereo not drawn) the results were VLA-4 inh 6.1, PKA-R1A activ 8.8, CendR NRP1 mod 3.6, ATG4B inh -1.8 and PKA-R2B activ -3.0.
Screening Cc1cccc(Cc2cnc(NC(=O)C3=NCCN3)s2)c1 returned VLA-4 inh 8.3, PKA-R1A activ -4.8, CendR NRP1 mod -2.2, ATG4B inh -1.1 and PKA-R2B activ -12.8.
For CC(=N)c1c(O)cc(C)oc1=O the results were PKA-R1A activ -0.7, CendR NRP1 mod 19.4*, ATG4B inh -1.5 and PKA-R2B activ 4.4.
`CCNC(=O)C(=O)Nc1ccc([N+](=O)[O-])cc1` gave VLA-4 inh 3.9, PKA-R1A activ -1.4, CendR NRP1 mod 4.8, ATG4B inh -4.6 and PKA-R2B activ 0.8.
Screening Cc1ccn(CCC(=O)N2CCc3ccccc32)n1 returned VLA-4 inh -18.8, PKA-R1A activ -0.5, CendR NRP1 mod 19.7*, ATG4B inh -13.5 and PKA-R2B activ -7.8.
Screening CCN1CCN(C(=O)c2cc3cc(F)ccc3[nH]2)CC1 returned VLA-4 inh 6.9, PKA-R1A activ -1.8, CendR NRP1 mod -0.5, ATG4B inh 3.1 and PKA-R2B activ -9.7.
`CC(c1ccccc1)n1c(N2CCNCC2)nc2c1c(=O)[nH]c(=O)n2C` (stereo not drawn) gave VLA-4 inh -5.9, PKA-R1A activ 3.0, CendR NRP1 mod -30.5, ATG4B inh -0.9 and PKA-R2B activ 3.3.
For CCC1=C(OC(=O)N(CC)CC)N2C(=O)OC(=NCC(=O)OC)[C@]2(C)[C@H]2C1=CC[C@H]1C(=O)N(CC)C(=O)[C@H]12 the results were VLA-4 inh 6.7, PKA-R1A activ 1.1, CendR NRP1 mod 35.4*, ATG4B inh -9.2 and PKA-R2B activ -1.0.
COc1ccc(CCNC(=O)COc2cccc(-n3cnnn3)c2)cc1 was read as PKA-R1A activ -7.6, CendR NRP1 mod 17.7*, ATG4B inh -3.1 and PKA-R2B activ -10.1.
COC(=O)Cc1ccc(NC(=S)NCCSc2ccc(C)cc2)cc1 was read as VLA-4 inh -1.0, PKA-R1A activ -4.3, CendR NRP1 mod 29.2*, ATG4B inh -3.4 and PKA-R2B activ -9.6.
CCOc1ccccc1OCC(=O)Nc1cc(S(=O)(=O)N2CCCCC2)ccc1N1CCN(CC)CC1 was read as VLA-4 inh 2.7, PKA-R1A activ 0.6, CendR NRP1 mod -12.2, ATG4B inh -4.9 and PKA-R2B activ -8.9.
For CCC(C)Nc1nc2c(c(=O)n(C)c(=O)n2C)n1Cc1ccc(Cl)cc1 (stereo not drawn) the results were VLA-4 inh -2.3, PKA-R1A activ -1.6, CendR NRP1 mod 3.6, ATG4B inh -0.8 and PKA-R2B activ -5.7.
`COc1ccc(N=CC2CCCCC2=O)c([N+](=O)[O-])c1` (stereo not drawn) gave PKA-R1A activ 4.8, CendR NRP1 mod 10.2, ATG4B inh -2.6 and PKA-R2B activ -2.9.
For Cc1c(C(=O)Nc2ccc(S(=O)(=O)NCC3CCCO3)cc2)cccc1[N+](=O)[O-] (stereo not drawn) the results were VLA-4 inh -5.2, PKA-R1A activ 10.8, CendR NRP1 mod 37.7*, ATG4B inh -5.5 and PKA-R2B activ -2.7.
Screening COc1ccc(-c2oc3cccnc3c2-c2ccc(OC)nc2)cc1 returned VLA-4 inh -2.7, PKA-R1A activ -4.6, CendR NRP1 mod 8.3, ATG4B inh -7.1 and PKA-R2B activ -0.4.
Screening OCC1OC(c2ccc(O)cc2O)C(O)C1O (stereo not drawn) returned CendR NRP1 mod 29.1*.
`CCOC(=O)C1=C(O)C(=O)N(c2ccccc2)C1c1cccc([N+](=O)[O-])c1` (stereo not drawn) gave VLA-4 inh 4.4, PKA-R1A activ 7.2, CendR NRP1 mod 25.9*, ATG4B inh 3.5 and PKA-R2B activ -1.1.
`COc1cccc(Nc2nc3cc(OC)ccc3cc2C#N)c1` gave VLA-4 inh -11.1, PKA-R1A activ 9.6, CendR NRP1 mod -5.5, ATG4B inh 0.2 and PKA-R2B activ -1.1.
`CCCS(=O)(=O)NC(=O)C1(C)CCN(C(=O)c2ccc3ccccc3n2)C1` (stereo not drawn) gave CendR NRP1 mod 0.0.
Screening COc1c(C)cc(C(O)c2ncc(-c3ccccc3C)[nH]2)cc1C (stereo not drawn) returned CendR NRP1 mod 15.9.
O=C(NN1C(=O)/C(=C/c2cc([N+](=O)[O-])ccc2O)SC1=S)c1ccccc1O was read as VLA-4 inh 23.6.
Screening Oc1ccc(/C=N/Nc2ccnc3cc(Cl)ccc23)c(O)c1 returned VLA-4 inh -35.1, PKA-R1A activ 3.5, CendR NRP1 mod -14.1, ATG4B inh -3.3 and PKA-R2B activ 8.2.
Screening COCc1c(C(=O)N2CCN(Cc3ccc4c(c3)OCO4)CC2)oc2ccccc12 returned VLA-4 inh -22.8, PKA-R1A activ 4.7, CendR NRP1 mod 25.6*, ATG4B inh -1.8 and PKA-R2B activ -2.1.
Screening C#CCOCCOCCOCCNc1nc(N2CCN(C(=O)CCCCCCCCCCNC(=O)[C@@H](CCC(=O)O)n3cc(CCCCCN)nn3)CC2)nc(N2CCN(C(=O)CCCCCCCCCCNC(=O)[C@H](CCCCN)n3cc(C[C@@H](C)CC)nn3)CC2)n1 returned VLA-4 inh -9.7, PKA-R1A activ -7.4, CendR NRP1 mod -10.2, ATG4B inh 23.5 and PKA-R2B activ -4.5.
